These results are taken from the supplement of paper PMC6555819.

The subject of the first assay is PPARa:RXRa (NR concentration 270 nM, RXRa partner concentration 90 nM). Nature of the assay: PBM binding z-score (relative to random genomic background probes); higher = stronger binding; sequences stand for … in GC…GCGATTGACAGCGTAGAATGAAGG
In short, it runs like this:
(§1)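 Each nuclear receptor dimer, without ligand, was incubated for 1 h on custom Agilent 4×180K protein-binding microarrays. Binding was detected with antibodies against each partner (one per run), and scanned fluorescence was regression-normalized. The binding z-scores are referenced to random human genomic background probes.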
ATCTCTAGGTAACGAGTTCAGTGAAAGAGAGGAC displayed a PBM binding z-score of 2.04.

Turning to CCTACTTGGTCAGGAGGTCACACACCGGATATGA, the PBM binding z-score amounted to 4.29.

Sequence GGAACGAGGGCATTCGAGTTGGTAGCATGGCGAT showed a PBM binding z-score of 1.06.

For the sequence TCATATAGATAAAAGGTGAAAGTCGGTGTGGTAA, the PBM binding z-score was 3.28.

The sequence TCATATAGGGAATACAGGTGAAAGTCGGCATCTA had a PBM binding z-score of 1.92.

With CTCGAAAGGTCGTTCTCAGGTGAGTATACCAAAC, the PBM binding z-score worked out at 4.56.

Turning to CGAACTACGTCAGAACAGGACAGTGAAGGATGAT, the PBM binding z-score is -0.716.

As to TCTTGTAGATCTACAGGAGGTTAAGAAAGATCGA, the PBM binding z-score amounted to 1.13.

With CGTCCAAGGTCCTAGGAGGTCAGTGAAGACAGAT, the PBM binding z-score is 2.44.

The sequence ACTAGAAGGCCAAGTTTGGGTCACTCAAACAAAG returned a PBM binding z-score of 1.52.

The sequence CAAACTTGGTCACCGGAAGGTCAAAGTCCGCATG gave a PBM binding z-score of 3.7.

In turn, ATATGTAGGTTAATGGTCATTCAGGTTGGTTCGC returned a PBM binding z-score of 4.6.

With AGAATGAGGTTATATGTAGATCAGGGAAGAAAGT, the PBM binding z-score amounted to 3.26.

On to CCCTACGGGTCACTGACAGGTTATAGCATTTGGA, for which the PBM binding z-score was determined as 5.1.

Take CCTACAGGGCCACGAAAGGTCATTGATTCAGTGA: the PBM binding z-score was 4.51.

Take ATGTCTAGGTAAAGTTCAGTGAAAGATCGATAGA: the PBM binding z-score was 2.56.

TCAAGCAGGCCAGAGGGTCACTCAAGAGGTACGG showed a PBM binding z-score of 2.59.

TAGCCTAGGTCATTCAGGGGACAGTATAGAAAGC gave a PBM binding z-score of 3.96.

For another assay, the system named is PPARg:RXRa (NR concentration 180 nM, RXRa partner concentration 90 nM). Described as above. In outline:
as §1
In turn, AATACATGGTCACTAGGCCAGAGTAGGTACGAAT yielded a PBM binding z-score of 1.65.

Turning to CCGACTTGGGCAGAAAGGTTACCATACCATCCGG, the PBM binding z-score was found to be 1.06.

Sequence ATCTCTAGGTAAAGTTCACTGAAAGATCGATAGA had a PBM binding z-score of 5.42.

In the case of CCTTACGGGTCACGAGGTTATGGCACGACGAGCG, the PBM binding z-score came to 7.08.

Sequence GGTACGAGGGCAAGTTGATAGCAGAGTTTGATGG returned a PBM binding z-score of 0.722.

The sequence ATCTCTAGGTAACCAAGGTCAGTGAATGCCGAAC had a PBM binding z-score of 1.79.

As to GCATATAGGTAATACAAGGTGAGAGTCCGATTGT, the PBM binding z-score was found to be 1.14.

In the case of CAAACTAGGTCACCGGAAGGTCAACGTCCGCATG, the PBM binding z-score is 9.54.

With AGAACGAGGGCAAGCTGAGTTGATAGCAGAGTAG, the PBM binding z-score stood at 1.32.

Sequence CCGACTGGGGCATAAAGTTACCATAAGCCAGCCC had a PBM binding z-score of 0.855.

Consider TCATATAGGTAAACGCTAGGTGAAAGTCCGATCT, for which the PBM binding z-score was found to be 1.29.

Consider ATACCAAGTTGATCGTGAGGTCGTTGATACTAAC, for which the PBM binding z-score is 0.148.

In turn, TTACCAAGGTGAGCAGAGGTCGTTGATCCAACTC came in with a PBM binding z-score of 2.17.

The sequence ATCTCTCGGTAACCAAGTTCAGTGAATGCCGAAC gave a PBM binding z-score of -0.0283.

The sequence TCTAGTTGGTCACGGAGGTCAGACACGACGGGTA registered a PBM binding z-score of 2.45.

Consider GCATATAGGTAATGCAAGGTGAAAGTCCGATTGT, for which the PBM binding z-score is 1.05.

For TAGCCTAGGTCAGATGGGGCCAGTATACGCTATA, the PBM binding z-score was 0.972.

For ATCTCTAGGTACAGTTCAGTGAAAGATCGATAGA, the PBM binding z-score turned out to be 0.382.

For the sequence CCTGCTAGGTCGTGGTCAGCTAATCTACAGTATG, the PBM binding z-score is -0.0367.

CCGACTGGGTCATAAGGTTACCATAAGCCAGCCC returned a PBM binding z-score of 5.19.

GATACAGGGTCAGCTAGAGGCCAGTGTATGGAAA: the PBM binding z-score was determined as 3.25.

CAAACTAGCTCAAAGGTCAAAGTCGAGCCAACCA displayed a PBM binding z-score of 9.32.

Consider ATCTCTAGGTAACGAGTTCAGTGAAAGAGAGGAC, for which the PBM binding z-score was 1.69.

CCTACTTGGTCAGGAGGTCACACACCGGATATGA showed a PBM binding z-score of 3.39.

GGAACGAGGGCATTCGAGTTGGTAGCATGGCGAT had a PBM binding z-score of 0.508.

In turn, TCATATAGATAAAAGGTGAAAGTCGGTGTGGTAA had a PBM binding z-score of 3.63.

In turn, TCATATAGGGAATACAGGTGAAAGTCGGCATCTA registered a PBM binding z-score of 1.16.

CTCGAAAGGTCGTTCTCAGGTGAGTATACCAAAC showed a PBM binding z-score of 1.99.

CGAACTACGTCAGAACAGGACAGTGAAGGATGAT: the PBM binding z-score was 0.632.

The sequence TCTTGTAGATCTACAGGAGGTTAAGAAAGATCGA gave a PBM binding z-score of 0.0555.

CGTCCAAGGTCCTAGGAGGTCAGTGAAGACAGAT had a PBM binding z-score of 0.157.

Sequence ACTAGAAGGCCAAGTTTGGGTCACTCAAACAAAG gave a PBM binding z-score of 0.293.

In the case of CAAACTTGGTCACCGGAAGGTCAAAGTCCGCATG, the PBM binding z-score came out at 2.29.

As for ATATGTAGGTTAATGGTCATTCAGGTTGGTTCGC, the PBM binding z-score is 7.74.

In the case of AGAATGAGGTTATATGTAGATCAGGGAAGAAAGT, the PBM binding z-score is 2.33.

The sequence CCCTACGGGTCACTGACAGGTTATAGCATTTGGA gave a PBM binding z-score of 3.55.

Turning to CCTACAGGGCCACGAAAGGTCATTGATTCAGTGA, the PBM binding z-score worked out at 1.86.

For ATGTCTAGGTAAAGTTCAGTGAAAGATCGATAGA, the PBM binding z-score stood at 3.51.

Take TCAAGCAGGCCAGAGGGTCACTCAAGAGGTACGG: the PBM binding z-score came out at 1.67.

Take TAGCCTAGGTCATTCAGGGGACAGTATAGAAAGC: the PBM binding z-score turned out to be 2.88.

In another assay the test system is PPARg:RXRa 270nM:90nM, anti-RXR (NR concentration 270 nM, RXRa partner concentration 90 nM). The description is as above. In short, it runs like this: as §1
AATACATGGTCACTAGGCCAGAGTAGGTACGAAT had a PBM binding z-score of 1.15.

In turn, CCGACTTGGGCAGAAAGGTTACCATACCATCCGG returned a PBM binding z-score of 1.64.

In turn, ATCTCTAGGTAAAGTTCACTGAAAGATCGATAGA displayed a PBM binding z-score of 5.61.

The sequence CCTTACGGGTCACGAGGTTATGGCACGACGAGCG returned a PBM binding z-score of 6.31.

GGTACGAGGGCAAGTTGATAGCAGAGTTTGATGG: the PBM binding z-score was found to be 0.456.

Turning to ATCTCTAGGTAACCAAGGTCAGTGAATGCCGAAC, the PBM binding z-score was 1.92.

GCATATAGGTAATACAAGGTGAGAGTCCGATTGT returned a PBM binding z-score of 1.19.

In the case of CAAACTAGGTCACCGGAAGGTCAACGTCCGCATG, the PBM binding z-score is 8.04.

AGAACGAGGGCAAGCTGAGTTGATAGCAGAGTAG displayed a PBM binding z-score of 1.19.

CCGACTGGGGCATAAAGTTACCATAAGCCAGCCC gave a PBM binding z-score of 0.803.

The sequence TCATATAGGTAAACGCTAGGTGAAAGTCCGATCT returned a PBM binding z-score of 2.43.

ATACCAAGTTGATCGTGAGGTCGTTGATACTAAC yielded a PBM binding z-score of 0.229.

Consider TTACCAAGGTGAGCAGAGGTCGTTGATCCAACTC, for which the PBM binding z-score worked out at 2.89.

Sequence ATCTCTCGGTAACCAAGTTCAGTGAATGCCGAAC displayed a PBM binding z-score of 0.289.

In turn, TCTAGTTGGTCACGGAGGTCAGACACGACGGGTA gave a PBM binding z-score of 2.97.

GCATATAGGTAATGCAAGGTGAAAGTCCGATTGT: the PBM binding z-score was found to be 1.15.

Sequence TAGCCTAGGTCAGATGGGGCCAGTATACGCTATA displayed a PBM binding z-score of 1.14.

Turning to ATCTCTAGGTACAGTTCAGTGAAAGATCGATAGA, the PBM binding z-score stood at 0.647.

Regarding CCTGCTAGGTCGTGGTCAGCTAATCTACAGTATG, the PBM binding z-score is 0.111.

As to CCGACTGGGTCATAAGGTTACCATAAGCCAGCCC, the PBM binding z-score stood at 5.46.

The sequence GATACAGGGTCAGCTAGAGGCCAGTGTATGGAAA gave a PBM binding z-score of 3.

As to CAAACTAGCTCAAAGGTCAAAGTCGAGCCAACCA, the PBM binding z-score is 8.51.

Take ATCTCTAGGTAACGAGTTCAGTGAAAGAGAGGAC: the PBM binding z-score came out at 1.73.

Turning to CCTACTTGGTCAGGAGGTCACACACCGGATATGA, the PBM binding z-score came to 3.9.

Turning to GGAACGAGGGCATTCGAGTTGGTAGCATGGCGAT, the PBM binding z-score was determined as 0.442.

Sequence TCATATAGATAAAAGGTGAAAGTCGGTGTGGTAA came in with a PBM binding z-score of 5.16.

As for TCATATAGGGAATACAGGTGAAAGTCGGCATCTA, the PBM binding z-score turned out to be 2.76.

In turn, CTCGAAAGGTCGTTCTCAGGTGAGTATACCAAAC returned a PBM binding z-score of 3.08.

In the case of CGAACTACGTCAGAACAGGACAGTGAAGGATGAT, the PBM binding z-score was -0.752.

TCTTGTAGATCTACAGGAGGTTAAGAAAGATCGA displayed a PBM binding z-score of 1.06.

For the sequence CGTCCAAGGTCCTAGGAGGTCAGTGAAGACAGAT, the PBM binding z-score was found to be 0.654.

With ACTAGAAGGCCAAGTTTGGGTCACTCAAACAAAG, the PBM binding z-score was 0.723.

For CAAACTTGGTCACCGGAAGGTCAAAGTCCGCATG, the PBM binding z-score stood at 3.

As for ATATGTAGGTTAATGGTCATTCAGGTTGGTTCGC, the PBM binding z-score was 7.54.

In the case of AGAATGAGGTTATATGTAGATCAGGGAAGAAAGT, the PBM binding z-score was determined as 2.5.

As for CCCTACGGGTCACTGACAGGTTATAGCATTTGGA, the PBM binding z-score was 3.77.

Sequence CCTACAGGGCCACGAAAGGTCATTGATTCAGTGA came in with a PBM binding z-score of 3.15.

In the case of ATGTCTAGGTAAAGTTCAGTGAAAGATCGATAGA, the PBM binding z-score is 4.55.

On to TCAAGCAGGCCAGAGGGTCACTCAAGAGGTACGG, for which the PBM binding z-score was 2.69.

The sequence TAGCCTAGGTCATTCAGGGGACAGTATAGAAAGC came in with a PBM binding z-score of 2.81.
